Reference: PubChem BioAssay AID1458 (National Center for Advancing Translational Sciences (NCATS), 2008)
In all, about 210,000 compounds went through this assay and about 5,900 (2.8%) were called active. Not shown: some 5% with an inconclusive outcome. Calls come from the whole dose curve; as a rule, active = well fitted activation curve with a large enough effect; inconclusive = small, poorly fitted or top-dose-only effect; inactive = no such curve, though single readings can be large or run the other way. The entries come from a sample that favours actives as a whole. A call without a number means that no potency is given here.

test: qHTS Assay for Enhancers of SMN2 Splice Variant Expression; conditions: HEK293 SMN2-luciferase splicing reporter, luminescence, 30-36 h; series mostly up to 46.1 µM; note: nearly all actives have a fitted effect of over 55% in size
Summary of the method: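 HEK293 cells carry an SMN2 […]–luciferase reporter in which exon 7 inclusion puts luciferase in frame. Cells were plated 10-12 h before compound addition, then incubated 30-36 h at 37C. ONE-Glo luminescence was read; sodium butyrate at 4.5 mM final served as control.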
Potency is the fitted concentration of half-maximal effect.

SMILES	Potency
CCCN(CCC)C(=O)C(Cc1ccccc1)NS(=O)(=O)c1ccc2c(c1)c(=O)n(C)c(=O)n2C (stereo not given)	inactive
Cc1ccc(Nc2c(-c3ccc(Cl)cc3)nc3sccn23)c(C)c1	inactive
Cc1cccc(NC(=O)/C=C/c2ccc3c(c2)OCO3)n1	2.24 µM (active)
COc1ccccc1-c1ccnc2[nH]n(-c3ccccc3)c(=O)c12	inactive
CC(C)[C@@H]1NC(=O)[C@H](Cc2ccccc2)NC(=O)[C@@H](CC(=O)O)NC(=O)CNC(=O)[C@H](CCCNC(=N)N)NC1=O	inactive
CCn1cc(C(=O)N(C)Cc2ccccc2)c(=O)c2cc(S(=O)(=O)N3CCCCCC3)ccc21	inactive
Cc1cccc(CC(=O)N2CC(=O)Nc3ccc(F)cc3C2c2ccccc2)c1 (stereo not given)	inactive
Cc1ccccc1C(=O)N(Cc1ccc(N(C)C)cc1)CC1CCCO1 (stereo not given)	inactive
COc1cccc(C(=O)NC2=NC(c3ccc(N(C)C)cc3)CC(=O)N2)c1 (stereo not given)	inactive
Nc1ccc(S(=O)(=O)Nc2nccc(/C=C/c3ccc(Br)s3)n2)cc1	inactive
COc1cccc(/C=C/C(=O)Nc2ccc3c(c2)OCCO3)c1	11.2 µM (active)
COc1ccccc1N1CCN(C(=O)c2cc(-c3ccc(Cl)c(Cl)c3)on2)CC1	inactive
CCOC(=O)c1oc2ccc(S(=O)(=O)n3nc(-c4ccccc4OC)cc3N)cc2c1C	inactive
CC(C)Sc1oc(-c2cccs2)nc1S(=O)(=O)c1ccc(Cl)cc1	inactive
O=C(Nc1cccc2cccnc12)c1cccc2c(Br)cccc12	inactive
CCn1c2ccccc2c2cc(NC(=O)COc3ccc(C)cc3C)ccc21	inactive
Cc1cc(C)c(-c2n[nH]c3c2C(c2ccccc2F)N(CCO)C3=O)c(O)c1 (stereo not given)	inactive
Cc1c(NC(=O)c2cc(-c3ccc(Br)cc3)on2)c(=O)n(-c2ccccc2)n1C	inactive
Cn1ncc(Br)c1C(=O)NCc1cccs1	inactive
CCN1CCc2nc3sc(C(=O)Nc4ccccc4OC(F)(F)F)c(N)c3cc2C1	inactive
COc1ccc(C(=O)Nc2nncs2)c(OC)c1	11.2 µM (active)
Cn1c(C(=O)N2CCC(C(=O)N3CCN(c4ccccc4)CC3)CC2)cc2sccc21	inactive

SMILES	Potency
N/C(=N\OC(=O)c1cc(-c2ccccc2)nc2ccccc12)c1ccncc1	inactive
O=C(O)C1CCN(C(=O)OCc2ccccc2)CC1	17.8 µM (active)
COc1ccccc1-c1cc(C(=O)N2CCCCC2)no1	14.1 µM (active)
Cc1c(NC(=O)Nc2ccccc2)cccc1[N+](=O)[O-]	inactive
CCOC(=O)c1ccc(N2C(=O)c3n[nH]c(-c4ccco4)c3C2c2ccc(O)cc2)cc1 (stereo not given)	inactive
CCc1nc2nc(C)cc(Nc3ccc(F)c(Cl)c3)n2n1	inactive
CCC(=O)N1CCc2cc(S(=O)(=O)CCC(=O)N3CCN(c4ccccc4F)CC3)ccc21	inactive
O=C(/C=C/c1ccc(Cl)cc1)Nc1ccc(S(=O)(=O)Nc2ncccn2)cc1	inactive
Cc1ccc2nc(CNC(=O)c3ccccc3)[nH]c2c1	11.2 µM (active)
Cc1ccc(-c2noc(CSc3nnc(-c4ccc(Cl)cc4)n3C)n2)cc1	inactive
CC(C)CNC(=O)c1cc(-c2ccc(Br)cc2)on1	12.6 µM (active)
COc1ccc(S(=O)(=O)NCCc2cc3ccc(C)c(C)c3[nH]c2=O)cc1	inactive
COc1ccc(/C=C/C(=O)Nc2cccnc2)cc1OC	inactive
Cc1cc(NC(=O)c2cccc(Cl)c2)ccc1-c1cc2ccccc2oc1=O	inactive
COc1ccc(N2CCN(C(=O)CSc3nc4cc(OC)c(OC)cc4cc3C#N)CC2)cc1	inactive
O=C(NCCC1=CCCCC1)C1CCN(Cc2cnn(-c3ccccc3)c2-n2cccc2)CC1	inactive
CC(=O)c1cccc(NC(=O)N2CCCC2C(=O)NCCc2ccccc2)c1 (stereo not given)	inactive
Cn1c(=O)c2c(nc(NCCc3ccccc3)n2Cc2ccccc2Br)n(C)c1=O	inactive
CCN1CCN(c2ccc(NC(=O)c3cnccn3)cc2)CC1	11.2 µM (active)
Brc1cccc(-c2nnn3c2nc(NC2CCCCC2)c2ccccc23)c1	inactive
Cc1cccc(C)c1OC(=O)CSc1nnc(-c2ccccc2)o1	inactive
CCOC(=O)c1ccc(NC(=O)CC2C(=O)N(c3ccccc3)C(=O)N2Cc2cccs2)cc1 (stereo not given)	inactive

SMILES	Potency
Cc1ccc(NS(=O)(=O)c2ccc3c(c2)CC(=O)N3)cc1Cl	inactive
Cc1cccc(Cn2c(SCc3ccc(C(=O)N4CCC(C)CC4)cc3)nc3ccncc32)c1	inactive
COc1ccc(-c2csc(NC(=O)c3ccc(N4C(=O)CCC4=O)cc3)n2)cc1OC	inactive
O=C(NCc1ccc(F)cc1)c1ccc2nc(N3CCCCC3)sc2c1	4.47 µM (active)
COc1ccc(S(=O)(=O)NCCSc2nnnn2-c2ccccc2)cc1	inactive
Cn1c(=O)c2c(nc(SCC(=O)Nc3ccc(F)cc3)n2Cc2ccc(Cl)cc2)n(C)c1=O	inactive
COc1ccc(S(=O)(=O)c2c(Nc3cccc(Cl)c3)sc(C(=O)c3ccccc3)c2N)cc1	inactive
COc1ccc(/C=C/C(=O)N2CCCC2)cc1OC	inactive
CCCOC(=O)c1cc2ccccc2oc1=O	inactive
O=C(/C=C\c1ccc2c(c1)OCO2)NC1(C(=O)Nc2ccc3c(c2)OCCO3)CCCCC1	inactive
CC(=O)c1ccc(NC(=S)NC(=O)CC(C)C)cc1	7.94 µM (active)
CCOC(=O)CSc1nc2ccc(C)cc2[nH]1	inactive
Cc1cc(N2CCCC2)n2nc(C)c(-c3ccccc3)c2n1	11.2 µM (active)
CCCCCn1c(=O)[nH]c2cc(C(=O)NCCN(C)CCCC)ccc2c1=O	inactive
c1ccc(CN=C2Nc3ccccc3CS2)nc1	12.6 µM (active)
Cc1cc(C)c2nc(NC(=O)c3ccc4c(c3)OCO4)sc2c1	inactive
COc1ccc2c(c1)c(=O)c(C(=O)c1ccccc1)cn2CC(=O)Nc1ccc2c(c1)OCCO2	inactive
Cc1nc(C)c(-c2csc(NCCc3ccccc3)n2)s1	inactive
O=C(Nc1ccc(Br)cn1)c1ccc([N+](=O)[O-])o1	inactive
Cc1ccc(NC(=O)Nc2ccccc2)c(Br)c1	12.6 µM (active)
O=C(CCn1c(=O)c2sccc2n(Cc2ccc(F)cc2)c1=O)NCc1ccc2c(c1)OCO2	inactive
